Records with an inconclusive call do not appear. A call without a number means that no potency is given here. Calls of active or inactive are those of the source. The call rests on the fitted dose curve; in most records, active means well fitted activation curve with a large enough effect; inconclusive means small, poorly fitted or top-dose-only effect; inactive means flat fitted curve, though single readings scatter.
Test: qHTS for Inhibitors of Cell Surface uPA Generation: Confirmatory Assay for Cherry-picked Compounds
How it was run: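 RAW 264.7 cells at 4000/well, incubated overnight, then treated with compounds. After 24 h at 37 C, viability was read by ATPlite luminescence. An increase in signal indicates blocked uPA-dependent LF entry.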

SMILES	Potency
COC(=O)[C@]1(Cc2ccccc2)N[C@H](CN(C)C(=O)c2ccccc2)[C@@H]2C(=O)N(Cc3ccccc3)C(=O)[C@@H]21	inactive
O=C(NCCS(=O)(=O)N1CCC2(CC1)OCCO2)c1ccc(F)cc1	inactive
O=C1NC(CCc2ccccc2)C(=O)N1Cc1ccccc1Cl (stereo unspecified)	inactive
O=C(c1cc(COc2ccc(F)cc2Cl)on1)N1CCCCCC1	inactive
CCCCn1c(=NC(=O)c2ccco2)c(C(=O)OCC)cc2c(=O)n3cccc(C)c3nc21	inactive
CCCOC(=O)CSC1=C(C#N)C(c2ccccc2Cl)CC(=O)N1 (stereo unspecified)	inactive
Cc1cccc(CCNC(=O)Cc2ccc(NC3=NC4CS(=O)(=O)CC4S3)cc2)c1 (stereo unspecified)	inactive
COc1ccc(C(CNC(=O)C(C)Oc2ccc(Br)cc2)N2CCCC2)cc1 (stereo unspecified)	inactive
Cc1ccnc(NS(=O)(=O)c2ccc(NC(=O)C3C4C=CC(C4)C3C(=O)O)cc2)n1 (stereo unspecified)	inactive
CC(/C=C/C1(O)C(C)CC(O)CC1(C)C)OC1OC(CO)C(O)C(O)C1O (stereo unspecified)	inactive
O=C(O)c1ccc(-n2nnnc2SCc2cccc(Br)c2)cc1	inactive
COc1ccccc1N=Nc1c(C)[nH]n(-c2ccccc2)c1=O	inactive
CCCn1nnc(NC(=S)NC(=O)c2ccccc2OC)n1	inactive
CC1(C)C([N+](=O)[O-])C(c2ccc(F)cc2)NC(c2ccc(F)cc2)C1[N+](=O)[O-] (stereo unspecified)	inactive
CC(=O)c1cccc(NC(=O)N2C3CCC2CC(O)(c2cccnc2)C3)c1 (stereo unspecified)	inactive
Cc1noc(C)c1COc1ccc(C(=O)N2CCN(S(=O)(=O)c3ccc(Cl)cc3)CC2)cc1	inactive
